Consider 40 compounds from PubChem BioAssay (NCI).

Structures are written as SMILES. Compounds without any hit were thinned out: in the full panel of roughly 79,000, 15% have a hit. A number with no mark means an inactive call. Rule as the data show it: active = growth inhibition above about 70%; inactive = the rest.

The nature of the first experiment: NCI Yeast Anticancer Drug Screen. Data for the cln2 rad14 strain (AID 165).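 Also: 0% = growth equal to vehicle treated cultures.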 The following applies: S. cerevisiae cln2 rad14 strain, at 50.0 µM, active compounds read high. The method, boiled down:
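cln2 rad14 yeast strain; compound exposure; growth inhibition read vs vehicle controls.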
As to `N#Cc1c(-c2ccccc2)nc(-c2ccccc2)sc1=S`, the growth inhibition is 4.55%.

In the case of `C=C(Cl)C(=C)CCC(Cl)C(C)(C)Cl` (stereo not given), the growth inhibition was 2.5%.

On to `CCOC(C)Oc1ccccc1` (stereo not given), for which the growth inhibition is 15.4%.

Regarding `CCOC(=O)C(Br)CN1C(=O)c2ccccc2C1=O` (stereo not given), the growth inhibition was 12.6%.

For `COc1ccc2c(c1)C(C)(C(N)=O)CCC2` (stereo not given), the growth inhibition was 5.5%.

Consider `C/C(CC(O)(C(F)(F)F)C(F)(F)F)=N\NC(N)=O`, for which the growth inhibition was -1.45%.

Turning to `COc1nc(N=P(c2ccccc2)(c2ccccc2)c2ccccc2)cc(=O)[nH]1`, the growth inhibition was 27.7%.

Consider `COC1(OC)C(Cl)=C(Cl)C2C1C1(Cl)C(Cl)=C(Cl)C2(Cl)C1(OC)OC` (stereo not given), for which the growth inhibition is 13.6%.

For `CCCC(O)C(C)N` (stereo not given), the growth inhibition is -0.2%.

Turning to `CC(=O)O[C@H]1CC(C)(C)C(=C=C/C(C)=C/C=C/C=C/C=C(C)/C=C2C=C(/C=C/[C@@]34O[C@]3(C)C[C@@H](O)CC4(C)C)C(=O)O/2)[C@](C)(O)C1`, the growth inhibition was 6.2%.

As for `CC(=O)CC(=O)OC1CCCC(C)C1` (stereo not given), the growth inhibition is -39.4%.

In the case of `O=C(NC/C=C/Br)Oc1cccc2ccccc12`, the growth inhibition is 36.8%.

Turning to `COC(=O)C1(CC(=O)c2ccc(Cl)cc2)NC(=S)NC(=O)C1C#N` (stereo not given), the growth inhibition is 7.95%.

As for `CCCCOC(=O)c1ccc(OC(=O)Nc2ccccc2)cc1`, the growth inhibition is 7.7%.

As to `O=C1NCCN(CCc2ccccc2)C1c1ccccc1` (stereo not given), the growth inhibition was -31.9%.

With `COc1cc(C=O)ccc1OC(=O)Nc1cccc(C(C)=O)c1`, the growth inhibition was 7.65%.

In the case of `Clc1ccc(CN2COc3c(ccc4ccccc34)C2)cc1Cl`, the growth inhibition was 9.65%.

Consider `Cc1c2ccccc2c(C)n2c1nc1cc3ccccc3cc12`, for which the growth inhibition was 8.55%.

As to `COc1ccc(OC)c(NC(=O)c2ccc(Cl)c(Cl)c2)c1`, the growth inhibition was -9.25%.

Consider `CC1SCC(=O)N1c1nncs1` (stereo not given), for which the growth inhibition is -46.2%.

As to `CC(SSc1ccc(C(C)(C)C)cc1)c1ccccc1` (stereo not given), the growth inhibition was -35.4%.

The next experiment is described as follows: NCI Yeast Anticancer Drug Screen. Data for the bub3 strain (AID 167). As to conditions: S. cerevisiae bub3 mutant strain, at 50.0 µM, active compounds read high. The method, boiled down: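 Inhibition values come from growth of compound-treated mutant yeast normalised to vehicle-treated controls.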
Regarding `CN1CCN(c2c3c(nc4ccccc24)CCCC3)CC1`, the growth inhibition was -10.3%.

As for `CNC(=O)Nc1ccnc(=O)[nH]1`, the growth inhibition was -9.55%.

With `O=c1ccc(=O)n(-c2ccc(Cl)cc2)[nH]1`, the growth inhibition is -6%.

In the case of `O=C(c1cccnc1)c1cc(-c2ccccn2)c(=O)n2ccccc12`, the growth inhibition is -15.8%.

In the case of `CCOC(=O)CC1(C)c2nc(NC(C)=O)sc2Cc2sc(NC(C)=O)nc21`, the growth inhibition was -2.4%.

With `O=C1CCCCC1COCC1CCCCC1=O` (stereo not given), the growth inhibition was 5.25%.

For `COc1cc(C2C3=C(COC3=O)OC(C)(C)Oc3cc4c(cc32)OCO4)cc(OC)c1O` (stereo not given), the growth inhibition was -27.1%.

On to `[Co].[O-]c1cccnc1C=Nc1ccccc1.[OH3+]`, for which the growth inhibition is 33.9%.

For the compound `COCC/C=C/CCl`, the growth inhibition was -7.65%.

For the compound `Cc1cc(C(N)=O)c(C(N)=O)c(Cl)n1`, the growth inhibition is 9.05%.

Take `O=C1CCSSCCC(=O)Nc2ccccc2N1`: the growth inhibition was -18.1%.

As to `Cc1c(N=Nc2cccc(Cl)c2Cl)c(-c2ccccc2)nn1C(=S)S`, the growth inhibition is 24.6%.

For the compound `CCC(C(O)c1ccccc1)[N+](=O)[O-]` (stereo not given), the growth inhibition was -11.1%.

In the case of `CCCCN(CCCC)S(=O)(=O)N1CCOCC1`, the growth inhibition was 10.4%.

For the compound `N#Cc1nc(CCC(C(=O)O)N2C(=O)c3ccccc3C2=O)oc1N` (stereo not given), the growth inhibition is -9.15%.

Take `CS(=O)(=O)OCCC(O)COS(C)(=O)=O` (stereo not given): the growth inhibition is -12.5%.

As to `CCOC(=O)/C(C#N)=C/NCC1CC1`, the growth inhibition is -33.2%.

Take `CCC[n+]1cccc(C#N)c1`: the growth inhibition is -4.2%.

With `COC1=C(NCC(C)C)C(=O)C(OC)=C(NCC(C)C)C1=O`, the growth inhibition is 3.25%.

Turning to `N#Cc1c(-c2ccccc2)nc(-c2ccccc2)sc1=S`, the growth inhibition was 48.1%.

Consider `C=C(Cl)C(=C)CCC(Cl)C(C)(C)Cl` (stereo not given), for which the growth inhibition was -16.8%.

On to `CCOC(C)Oc1ccccc1` (stereo not given), for which the growth inhibition was -28.1%.

For the compound `CCOC(=O)C(Br)CN1C(=O)c2ccccc2C1=O` (stereo not given), the growth inhibition is 42%.

In the case of `COc1ccc2c(c1)C(C)(C(N)=O)CCC2` (stereo not given), the growth inhibition is -12.2%.

With `C/C(CC(O)(C(F)(F)F)C(F)(F)F)=N\NC(N)=O`, the growth inhibition is -5.35%.

For the compound `COc1nc(N=P(c2ccccc2)(c2ccccc2)c2ccccc2)cc(=O)[nH]1`, the growth inhibition is 21.9%.

Consider `COC1(OC)C(Cl)=C(Cl)C2C1C1(Cl)C(Cl)=C(Cl)C2(Cl)C1(OC)OC` (stereo not given), for which the growth inhibition was 2.2%.

For the compound `CCCC(O)C(C)N` (stereo not given), the growth inhibition is -2.25%.

`CC(=O)O[C@H]1CC(C)(C)C(=C=C/C(C)=C/C=C/C=C/C=C(C)/C=C2C=C(/C=C/[C@@]34O[C@]3(C)C[C@@H](O)CC4(C)C)C(=O)O/2)[C@](C)(O)C1`: the growth inhibition was 3.6%.
